The values below come from PubChem BioAssay (NCATS).

SMILES strings stand for the structures. Records with an inconclusive call do not appear. Unmarked numbers belong to inactive results. Activity calls are given as the source filed them. Calls come from the whole dose curve; as a rule, active = well fitted cell-killing curve with a large enough effect; inconclusive = small, poorly fitted or top-dose-only effect, or effect the other way; inactive = no such curve, though single readings can be large or run the other way.

A short description of test [1]: Viability qHTS for spleen associated tyrosine kinase inhibitor (SYKi) naive MV4-11 cells (AID 1963823). Note: nearly all actives have a fitted effect of over 40% in size. Summed up:
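Seeding of 500 SYKi-naive MV4-11 cells per well onto pre-dispensed compounds preceded a 72 hr incubation at 37 C. Luminescent CellTiter-Glo signal, read after 10 min at room temperature, reflected viable cells.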
(qHTS replaces the single test concentration by a dilution series.)

Test [2] can be described thus: Viability qHTS for spleen associated tyrosine kinase inhibitor (SYKi) drug resistant MV4-11 cells (AID 1963824). Note: nearly all actives have a fitted effect of over 35% in size. Summed up: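 SYK-inhibitor-resistant MV4-11 AML cells were seeded at 500 per well onto compound and cultured 72 hours (37 °C, 5% CO2). CellTiter-Glo was then added, and after 10 min at room temperature, luminescence gave viability.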
Potency is the fitted concentration of half-maximal effect.

Consider `CN1C/C=C/CCOc2cccc(c2)-c2ccnc(n2)Nc2cccc(c2)C1`, for which the Potency in test [1] is 417 nM (active); in test [2], 206 nM (active).
Taken in the same sequence, the figures for `CC1=CC(=O)[C@]2(O[C@@H]3O[C@@H](C)[C@H](O)[C@@H](O)[C@H]3OC(=O)/C=C/c3ccccc3)C=CO[C@@H](O[C@@H]3O[C@H](CO)[C@@H](O)[C@H](O)[C@H]3O)[C@H]12` were “inactive” and “inactive”.
Take `Cc1nc(C#Cc2ccnc(Cl)c2)c(C)n1-c1ccc(F)cc1`: the Potency in test [1] and in test [2] was 8200 nM (active) each time.
For the molecule `C=C1C(O)C(O)C2(CC3C(C)=CCC4C(C)(C(=O)O)CCCC34C)OC2C1O` (stereo unspecified), the Potency entry in test [1] and in test [2] was “inactive” each time.
As to `COc1ccc(CC(NC(C)=O)C(=O)O)cc1` (stereo unspecified), the Potency result in test [1] and in test [2] was “inactive” each time.
As to `CC1(C)CCC[C@@]2(C)C1[C@H](OC(=O)/C=C/C=C/C(=O)O)C=C1COC(=O)[C@@]12O` (stereo partly specified), the Potency entry in test [1] and in test [2] was “inactive” throughout.
As for `CC1CCC2C(C)(C)CC(C)(CO)C2(O)C1C(=O)O` (stereo unspecified), the Potency result in test [1] and in test [2] was “inactive” throughout.
With `COc1cc2c(Nc3cc(F)c(Cl)c(Cl)c3)ncnc2cc1OCC1CCCN(C)CCC1`, the Potency in test [1] was 1160 nM (active); in test [2], 2590 nM (active).
The corresponding values for `COC(=O)C1=CO[C@@H](O[C@@H]2O[C@H](CO)[C@@H](O)[C@H](O)[C@H]2O)[C@H]2[C@@H]1CC(OC)O[C@@H]2C` (stereo partly specified) are “inactive” and “inactive”.
The corresponding values for `CC(C)CC1NC(=O)C2CC3(O)c4ccccc4NC3N2C1=O` (stereo unspecified) are “inactive” and “inactive”.
Taken in the same sequence, the figures for `CC1(C)CC[C@]2(C(=O)O)CC[C@]3(C)C(=CCC4[C@@]5(C)CC[C@H](O[C@@H]6O[C@H](CO)[C@@H](O)[C@H](O)[C@H]6O[C@@H]6O[C@H](CO)[C@@H](O)[C@H](O)[C@H]6O)[C@@](C)(CO)C5CC[C@]43C)[C@@H]2C1` (stereo partly specified) were “inactive” and “inactive”.
Take `CC(=O)OC/C(=C/C(=O)O)CC[C@@H]1C(C)=CC(=O)[C@@H]2C(C)(C)CCC[C@@]12C`: the Potency entry in test [1] and in test [2] was “inactive” each time.
Regarding `COc1cc(C)c(C(=O)Oc2cc(C)c(C(=O)Oc3cc(C)c(C(=O)NC(C)C(=O)O)c(O)c3)c(O[C@@H]3O[C@H](CO)[C@@H](O)[C@H](O)[C@H]3OC(C)=O)c2)c(OC)c1` (stereo partly specified), the Potency entry in test [1] and in test [2] was “inactive” in each case.
In the case of `CC(C)(OC1OC(CO)C(O)C(O)C1O)C1CCC(O)(CO)C2CC(O)C(C)(O)C2C1` (stereo unspecified), the Potency result in test [1] and in test [2] was “inactive” each time.
Take `C=CC1(C)CC(OC(=O)C(=C)C(O)COC(C)=O)C(C(=C)C(=O)OC)C(O)C1C(=C)CO` (stereo unspecified): the Potency in test [1] is 8930 nM (active); in test [2], 10000 nM (active).
The corresponding values for `COc1cc(/C=C/C(=O)OC[C@H]2O[C@@H](OC3CC(C)=C(C(=O)O)C(C)(C)C3)[C@H](O)[C@@H](O)[C@@H]2O)cc(OC)c1O` (stereo partly specified) are “inactive” and “inactive”.
The corresponding values for `CC1=CC(=O)CC(C)(CO[C@@H]2O[C@H](CO)[C@@H](O)[C@H](O)[C@H]2O)C1(O)/C=C/C(C)=C/C(=O)O` (stereo partly specified) are “inactive” and “inactive”.
Turning to `COC1OC(O)C2(CCC3(O2)C(C)CC2OC(=O)C4(C)CCCC3(C)C24)C1O` (stereo unspecified), the Potency entry in test [1] and in test [2] was “inactive” in each case.
Regarding `CC(=O)NC1=NN(C(C)=O)C(C)(c2ccccc2)S1` (stereo unspecified), the Potency in test [1] is 1840 nM (active); in test [2], 2590 nM (active).
Taken in the same sequence, the figures for `C=C1C(=O)OC2/C=C(\C)CC/C=C(\C)CC(OC(C)=O)C12` (stereo unspecified) were 2590 nM (active) and 2590 nM (active).
The corresponding values for `COc1c(CCC(=O)O)cccc1O[C@@H]1O[C@H](CO)[C@@H](O)[C@H](O)[C@H]1O` are “inactive” and “inactive”.
Turning to `C[C@@H]1O[C@@H](O[C@H]2[C@H](OC(=O)[C@]34CCC(C)(C)C[C@H]3C3=CCC5[C@@]6(C)CC[C@H](O[C@@H]7O[C@H](CO[C@@H]8OC[C@H](O)[C@H](O)[C@H]8O[C@@H]8OC[C@@H](O)[C@H](O)[C@H]8O)[C@@H](O)[C@H](O)[C@H]7O)C(C)(C)C6CC[C@@]5(C)[C@]3(C)C[C@H]4O)O[C@H](CO)[C@@H](O)[C@@H]2O)[C@H](O[C@@H]2O[C@H](CO)[C@@H](O)[C@H](O)[C@H]2O)[C@H](O)[C@H]1O[C@@H]1OC[C@@H](O)[C@H](O[C@@H]2OC[C@@H](O)[C@H](O)[C@H]2O)[C@H]1O` (stereo partly specified), the viability (% of control) in test [1] was 93.4% [at 4.97 µM]. Besides, the viability, % of control in test [2] was 88.9% [at 4.97 µM].
Turning to `CCC(C)C1NC(=O)C(Cc2ccccc2)NC(=O)C(CCCCCC(=O)C(O)CO)NC(=O)C2CCCCN2C1=O` (stereo unspecified), the Potency in test [1] was 2430 nM (active); in test [2], 1930 nM (active).
